NS1 inh: inhibitors of influenza NS1 protein function | actives 0.4% (n = 270,000) | Potency, µM (titrated, usually from 46.1 µM), without a hit: top-dose activity, positive = more growth; calls by dose curve; further: potency means the concentration at half of the fitted maximal effect; actives are rising curves; nearly all actives have a fitted effect of over 50% in size
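A cell-based growth assay was used: compounds that relieve NS1-induced slow growth of budding yeast raise OD600. Assay medium was yeast nitrogen base with ammonium sulphate and -URA supplement, pH 6.0, with 2% galactose.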
Pf growth 96h: P. falciparum growth inhibition at 96 hours; actives 6.9% (n = 320,000); P. falciparum luciferase reporter growth, 96 h; Potency, µM (top dose mostly 28.7 µM), for the others: at the top dose activity change, negative = inhibition, usual class: inhibitors; AID 504834; further: potency means the concentration at half of the fitted maximal effect; on the % scale 0 is the no-effect control and ±100 the full control effect
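96 h incubation, 37 C, 5% CO2, of luciferase-reporter P. falciparum-infected RBCs (2% hematocrit, 0.05% parasitemia final) with test compounds; endpoint luminescence.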
Pf growth 48h: inhibits P. falciparum growth in the first generation, 48 h | P. falciparum luciferase growth in erythrocytes, 48 h | Potency, µM (series often up to 28.7 µM), inactives show at the highest dose activity change, negative = inhibition, hits mostly inhibitors | actives 5.9% (n = 310,000); further: potency means the concentration at half of the fitted maximal effect; on the % scale 0 is the no-effect control and ±100 the full control effect
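Erythrocytes infected with P. falciparum carrying an integrated firefly luciferase reporter (2% hematocrit, 0.1% parasitemia final) were exposed to compounds in RPMI 1640 with 0.5% Albumax at 37 C, 5% CO2. Growth inhibition was scored as reduced luminescence.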
Cycloheximide cs: counter-screen for Shiga toxin inhibitors: cycloheximide protein synthesis inhibition; cell reporter, cycloheximide protein synthesis inhibition counterscreen; max response, %; actives 12% (n = 300,000); AID 2314; in the data active means max response mostly above about 13%, no sharp cut-off; inactive means mostly below about 14%; further: read at 38.3 µM for the half of the compounds with a filed dose; 0% is about no effect
Shiga inhibitor: blocks Shiga toxin action in Vero cells; Vero cells, Shiga toxin protein synthesis inhibition reporter; actives 9.2% (n = 290,000); inhibition, % at 38.7 µM; AID 2315; in the data active means inhibition mostly above about 28%, no sharp cut-off; inactive means mostly below about 43%; further: 0% is about no effect
The depositor's hits bear a star; i = inactive; ? = inconclusive; · = no result given; + = active, no number; [ ] = another dose, or the depositor's remark. Only some compounds are listed: those with a hit (about 21% of all), similar ones and a draw of the others. Unless noted, the call rests on the fitted dose curve; in most records, active means well fitted inhibition curve with a large enough effect; inconclusive means small, poorly fitted or top-dose-only effect, or another doubt; inactive means no such curve, though single readings can be large or run the other way.

SMILES | NS1 inh | Pf growth 96h | Pf growth 48h | Cycloheximide cs | Shiga inhibitor
CC1=C(C(=O)Nc2ccccc2)C(c2ccncc2)C(C#N)=C(SCC(=O)Nc2ccccc2)N1 (configuration not stated) | 1% | 60% | · | -4 | -5
CCN1CCN(CC(=O)N2CCCC(C(=O)c3ccc(Oc4ccccc4)cc3)C2)CC1 (configuration not stated) | -40% | ? | ? | 25* | 56*
O=C(Nc1ccc([N+](=O)[O-])cc1)c1nc[nH]c1C(=O)NC1CCCCC1 | 3% | ? | ? | -3 | -6
COc1ccc(C(CNC(=O)c2ccc(NS(=O)(=O)c3ccc(F)c(C)c3)cc2)N2CCOCC2)cc1 (configuration not stated) | · | 0% | 10µM* | · | ·
Cc1nn(C)c(C)c1/C=C/C(=O)c1ccccc1 | -49% | -17% | · | 27* | 36*
Cc1cccn2c(CNCCCn3ncc4ccccc43)c(C(=O)N3CCCCC3)nc12 | -1% | 15µM* | ? | -2 | -7
O=C(c1cnn2c(C(F)F)cc(-c3ccccc3)nc12)N1CCN(Cc2ccc3c(c2)OCO3)CC1 | -4% | ? | 4.7µM* | -5 | -11
COc1ccc(S(=O)(=O)NC(CC(=O)NCCc2ccc(OC)c(OC)c2)C(C)C)cc1 (configuration not stated) | -5% | -15% | 0% | -4 | -13
COc1ccc(S(=O)(=O)Oc2ccc3ccccc3c2)cc1 | -21% | ? | 42% | 23* | 23*
N#CC(C#N)=C1C=CC=CN1/C(=C\c1ccccc1)C(=O)c1cccs1 | ? | ? | 0% | 24* | 57
Cc1nc(-c2ccc(NS(=O)(=O)c3ccccc3)cc2)cs1 | · | 35% | 47% | 13 | 21
COc1ccc([N+](=O)[O-])cc1C1NN=C(c2ccccc2O)S1 (configuration not stated) | -33% | · | ? | 9 | 25
Cc1ccc2nc(NCCc3ccccc3)c3nncn3c2c1 | -4% | 186% | 59% | 11 | 27
CC(=O)Nc1cc2c(=O)n(Cc3ccccc3)c(C)nc2cc1N1CCOCC1 | -2% | 12% | -6% | 17* | 36
COC(=O)C1=C(c2ccc3ccccc3c2)C[C@@H]2CC[C@H]1N2C(=O)NCc1ccc(C(F)(F)F)cc1 | · | ? | 8.3µM* | · | ·
CN(C)/C=C(\C#N)C(=O)Nc1ccc(F)c(Cl)c1 | 3% | 189% | 145% | 24* | 52*
Cc1ccc(NC(=O)COC(=O)CSC(=S)N2CCOCC2)cc1 | -4% | ? | 20% | 27* | 42
O=[N+]([O-])c1cccc(-c2cc(-c3cc(Br)ccc3O)[nH]n2)c1 | -36% | 8.3µM* | 4.7µM* | 24* | 86*
CCOC(=O)c1cn2nc(Oc3ccc(OC)cc3)ccc2n1 | 5% | 23% | 2% | 9 | 27
COC(=O)C1=C(c2ccc(F)cc2OCc2ccccc2)C[C@@H]2CC[C@H]1N2C(=O)NCCOc1ccccc1Cl | · | ? | 2.6µM* | · | ·
CCCCn1c(O)c(N=NC(=O)c2ccco2)c2ccccc21 | 2% | ? | ? | 66* | 86*
Cc1cc(C)n(CCCN2C(=O)c3cccc4cccc(c34)C2=O)n1 | -9% | ? | -20% | -3 | 23
COc1cc(C(=O)NC2CCCCC2)ccc1OCc1ccc(Cl)cc1Cl | 7% | 17% | 10% | -4 | 19
CCN1CCN(c2ccc(S(=O)(=O)N3CCCCC3)cc2N)CC1 | · | -14% | -9% | · | ·
Cc1ccccc1OCC(=O)Nc1ccc(N2CCOCC2)cc1N1CCOCC1 | · | ? | 9.3µM* | · | ·
SMILES | NS1 inh | Pf growth 96h | Pf growth 48h | Cycloheximide cs | Shiga inhibitor
CCn1c(NCc2ccc3c(c2)OCO3)nc2ccccc21 | -11% | ? | -25% | 22* | 73
COc1ccc(NC(=O)c2cccc(OS(=O)(=O)N(C)C)c2)cc1 | -7% | 9% | 72% | 44* | 105*
Cc1nc2ccc(Oc3ccccc3)cc2s1 | · | ? | 31% | · | ·
COc1ccc(NC(=O)CSc2nc3ccsc3c(=O)n2CCCCCC(=O)O)cc1 | · | ? | -8% | -16 | -3
COc1ccc2nccc(SCC(=O)O)c2c1 | 0% | · | · | · | ·
CCc1ccc(C(=O)C[n+]2cccc3cc(OC)ccc32)cc1 | 4% | 0% | ? | 2 | -5
O=[N+]([O-])c1cccc(CSc2ncnc3ccccc23)c1 | · | ? | -3% | 10 | 25
CCCNC(=O)/C=C/c1ccc(C(C)C)cc1 | -5% | 13µM* | ? | 47* | 64*
CCOc1ccccc1NC(=O)c1cc2ccccc2oc1=O | -5% | ? | 56% | 10 | 13
O=C(Cn1c(NCCCO)nc2ccccc21)c1ccc(Cl)cc1Cl | 2% | 9.3µM* | 1.7µM* | -2 | -6
CCOc1ccc(-n2c(C)cc(/C=N/NC(=O)C(N)=O)c2C)cc1 | -6% | 0% | -6% | 11 | 55
O=C(CCCC(=O)N1CCCC1)N1CCCC1 | 1% | 12% | · | 19 | 27*
CSc1ccc(/C=N/Nc2cccc(C(=O)O)c2)cc1 | · | i | 483% | 92* | +
O=C(NCc1ccco1)C1CCN(S(=O)(=O)c2cccc([N+](=O)[O-])c2)CC1 | 4% | -10% | 9.3µM* | -2 | -5
Oc1ccccc1C1C=C(c2ccc3c(c2)OCO3)NC(c2cccc(Br)c2)N1 (configuration not stated) | · | · | · | 28* | 93*
Cn1c(SCc2ccccc2Cl)nc2ccccc21 | -58% | -2% | · | 53* | 76*
O=C(CS(=O)c1ccc(C(F)(F)F)cc1[N+](=O)[O-])Oc1ccccc1 (configuration not stated) | -156% | -79% | · | 25* | -3
O=C(c1cnn2c(C(F)F)cc(-c3ccccc3)nc12)N1CCCCC1c1cccnc1 (configuration not stated) | -4% | ? | 1.7µM* | -2 | 14

Screening results from PubChem.
